# An excerpt weighted towards active compounds, which were near 31% of everything screened.
# CYP2C9 act = CYP2C9 (human) activation. actives 1.4% (n = 96,000). AID 1024. activation factor at 5 µM. recombinant CYP2C9, luciferin-H conversion, luminescence; hits give high values; factor 1 = untreated enzyme, 0 = blocked. P11712;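 active = activation factor of 2 or more for CYP2C9 at a 5 µM dose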;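 note: 0 = sulfaphenazole-blocked wells and 1 = vehicle-only wells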
# Target sequence (P11712 whole entry, looked up): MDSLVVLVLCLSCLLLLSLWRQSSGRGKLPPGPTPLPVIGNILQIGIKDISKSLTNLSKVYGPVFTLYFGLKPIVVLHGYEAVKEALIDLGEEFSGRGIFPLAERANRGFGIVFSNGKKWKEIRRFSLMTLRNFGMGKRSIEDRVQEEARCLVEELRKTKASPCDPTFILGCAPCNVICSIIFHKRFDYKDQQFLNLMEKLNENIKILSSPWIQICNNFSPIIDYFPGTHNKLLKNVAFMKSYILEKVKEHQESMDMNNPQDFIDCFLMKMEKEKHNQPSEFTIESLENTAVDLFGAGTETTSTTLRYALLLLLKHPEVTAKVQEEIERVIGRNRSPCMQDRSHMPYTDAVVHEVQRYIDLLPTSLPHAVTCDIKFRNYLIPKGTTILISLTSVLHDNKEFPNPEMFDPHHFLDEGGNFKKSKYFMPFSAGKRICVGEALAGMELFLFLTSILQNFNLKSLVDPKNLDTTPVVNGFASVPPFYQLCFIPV
# PLAP act = human PLAP activation; actives 1.2% (n = 96,000); AID 696; P05187; purified PLAP enzyme, luminescent substrate read-out; hits give high values; activation fold at 20 µM; in the data active = activation fold above about 2
# CYP2C19 act = cytochrome P450 2C19 (human) activation; 96,000 tested, under 10 active; recombinant CYP2C19, luciferin-H EGE luminescence; hits give high values; 0 = fully inhibited enzyme, 1 = untreated enzyme; AID 1025; activation factor at 5 µM;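 active = activation factor of at least 2 at 5 µM in the primary screen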;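 note: 0 = wells with 2.5 mM tranylcypromine and 1 = vehicle-only wells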
# CYP2C9 inhib = blocks human cytochrome P450 2C9; actives 20% (n = 96,000); CYP2C9 Supersomes, luciferin-H conversion, luminescence; inhibition, % at 5 µM; P11712; AID 777;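 active = blocking of liver enzyme CYP2C9 beyond about 50% at 5 µM, limit read from the data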
# CYP2C19 inhib = human CYP2C19 inhibition; P33261; CYP2C19 Supersomes, luciferin-H EGE luminescence, 30 min; inhibition, % at 5 µM; actives 21% (n = 96,000); AID 778;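 active = CYP2C19 inhibition above a set limit at 5 µM in the primary screen, cut at about 50% in these data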;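 note: plate controls were negative control wells for no effect and 2.5 mM tranylcypromine positive control for full effect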
# * marks the source's active call; other numbers are inactive results.
SMILES,CYP2C9 act,PLAP act,CYP2C19 act,CYP2C9 inhib,CYP2C19 inhib
COC(=O)c1ccc(NC2(C#N)C(=O)Nc3ccccc32)cc1 (centres undefined),0.3,1.3,0.5,71*,52*
O=C(COc1ccc(Cl)cc1Cl)Nc1ccc(Cl)cn1,0.9,0.9,0.4,14,58*
CN(c1ccccc1)c1nc(-n2ccnc2)nc(-n2ccnc2)n1,0.6,1,0.2,44,79*
Cc1ccc(-n2c(-c3cccnc3)n[nH]c2=S)c(C)c1,1,0.8,1,-1,3
Cc1cc(NS(=O)(=O)c2ccc(-c3ccccc3)cc2)no1,0.1,1.3,0.9,88*,13
c1ccc2c(c1)ncn2CCC1CCCCC1,0.4,1.2,0.1,58*,92*
CCOC(=O)c1c(NC(=O)CSc2nc3cccnc3n2C)sc(C(C)=O)c1C,0.3,0.9,0.7,69*,27
COc1cc(OC)c(C2N(c3ccc(Cl)cc3)C(=O)C3CCCN32)cc1OC (centres undefined),0.6,1.4,0.7,36,30
CC(C)N=C(NC#N)SCC(=O)NC(C)(C)C,1,0.9,0.9,4,10
CCCCSc1nc(O)c(C2OC(=O)c3c2ccc(OC)c3OC)c(=O)n1-c1ccccc1 (centres undefined),0.9,1.9,1,14,4
CCOc1ccc(S(=O)(=O)N(C)c2ccc(OCC(=O)NCc3ccco3)cc2)cc1,0,1.3,0.1,100*,86*
O=C(Nc1ncnc2c1ncn2C1OC(COC(=O)c2ccccc2)C(F)C1O)c1ccccc1 (centres undefined),0.1,1.6,0.2,86*,80*
CN(C)S(=O)(=O)N1CCC(c2ccc(F)cc2)C(COc2ccc3c(c2)OCO3)C1 (centres undefined),0.1,1.6,0.2,95*,79*
CCC(C(=O)Nc1nccs1)c1ccccc1 (centres undefined),0.9,0.9,0.3,9,69*
S=C(Nc1ccccc1)N1CCn2c1nc1ccccc12,0.9,1,1,9,5
O=C(NCCCN1CCOCC1)C1CC(=O)N(C2CCCCC2)C1 (centres undefined),1,1.2,0.6,1,40
COc1ccc(N2C(=O)CN=C2Nc2nc(C)cc(C)n2)cc1OC,1.1,1.1,1,-13,-5
Cn1c(=O)c(C(=O)c2ccccc2)nc2ccccc21,1.4,0.9,0.6,-41,43
CCNS(=O)(=O)c1ccc2c3c(cccc13)C(=O)N2,0.7,0.9,0.3,29,70*
CCCc1cc(N2CCCC(C(=O)NCC)C2)n2ncnc2n1 (centres undefined),1,0.8,1,4,-1
COc1ccc(C(=O)NCCC2=CCCCC2)cc1OC,1.1,1.5,0.3,-7,66*
O=C(CCN1C(=O)c2ccccc2C1=O)NCc1ccco1,1.1,0.9,1.1,-7,-15
CCCn1c(N)c(C(=O)CN2CCN(S(=O)(=O)c3cccs3)CC2)c(=O)[nH]c1=O,0.9,1,0.9,12,10
COc1ccc(-c2cc(C(=O)OCC(=O)Nc3cc(C)on3)c3ccccc3n2)cc1OC,0.5,0.9,0.5,46,53*
COc1ccccc1OCc1nc(C#N)c(NCc2ccco2)o1,0.2,1.1,0.3,80*,74*
SMILES,CYP2C9 act,PLAP act,CYP2C19 act,CYP2C9 inhib,CYP2C19 inhib
COC(=O)c1c(NC(=O)c2ccoc2C)sc2c1CCC2,0.9,1,0.9,7,7
CCCn1cc(SCC(=O)NCC2CCCO2)c2ccccc21 (centres undefined),1.5,1,0.6,-52,39
Cc1[nH]c2ccc(OCc3ccccc3)cc2c1CCN1C(=O)OC(C)(C)C1(C)O (centres undefined),0.6,1.3,0.5,40,51*
Cn1c(=O)cc(-c2ccccc2)c2ccccc21,0,0.9,0.1,96*,87*
CCC(C)NC(=O)C1CCN(S(=O)(=O)CC)CC1 (centres undefined),1,1,1,3,2
CC(=O)Nc1ccc(S(=O)(=O)N(C)S(=O)(=O)c2ccc(F)cc2)cc1,0.8,0.9,0.5,24,52*
O=c1c2[nH]c3ccc(Br)cc3c2ncn1CCCn1ccnc1,0.1,1.1,0.2,89*,82*
COCCn1nnnc1C(c1ccc2ncccc2c1)N1CCN(c2ccccc2F)CC1 (centres undefined),0.8,1.4,1,23,3
Cc1sc2nc(SCc3nnc(-c4cccs4)o3)n(C3CCCC3)c(=O)c2c1C,0.2,1.4,0.7,83*,26
O=C(COC(=O)c1cc(-c2cccs2)nc2ccccc12)NCc1ccco1,0.1,1.4,0.5,90*,54*
CCCn1c(SCC(=O)c2ccc(CC)cc2)n[nH]c1=O,0.9,1.5,1,11,0
O=C(CSCc1nc2ccccc2[nH]1)N1CCN(c2cccc(Cl)c2)CC1,0.6,1.3,0.8,36,18
CCn1c(SCc2ccc(C)cc2)nnc1C1CCN(S(=O)(=O)c2ccc(OC)cc2)CC1,1.8,1.3,0.7,-78,32
O=C(Nc1ccc(N2CCOCC2)cc1)c1cccc(S(=O)(=O)N2CCC(Cc3ccccc3)CC2)c1,0.4,1.1,0.5,64*,46
COc1ccc(-n2ncc3c(=O)n(CC(=O)N4CCCc5ccccc54)cnc32)cc1,0.8,1,0.7,24,28
COC(=O)c1ccc2c(=O)n(Cc3ccco3)c(SCC(=O)Nc3ccccc3Cl)nc2c1,0.1,0.9,0.7,88*,35
C=CCn1c(CNC(=O)c2ccco2)nnc1SCC(=O)Nc1cccc(Br)c1,0.8,1.5,0.6,21,36
Nc1nc(CSc2nc3ccccc3s2)nc(N2CCCCC2)n1,0.8,1.2,0.7,24,25
O=C(COc1ccccc1Br)NCc1ccccn1,0.6,0.8,0.3,37,65*
O=c1c2ccsc2ncn1Cc1ccccc1F,1,1,0.6,4,42
CCC(=O)Nc1cc(C(=O)OCC(=O)c2ccccc2Cl)ccc1C,2.1*,1.3,0.7,-109,27
Cc1nc2ccccn2c1/C(O)=C1\C(=O)C(=O)N(CCN(C)C)C1c1cccnc1 (centres undefined),1,1,1,-3,-4
Cc1onc(-c2ccccc2Cl)c1C(=O)N1C=CC(C(F)(F)F)=NCC1,0.8,0.9,0.6,21,38
CCN(CC)c1ccc(NC(=O)c2cc(Cl)ccc2OC)cc1,2.9*,1,0.8,-192,24
COc1ccc(-c2cc(C(F)(F)F)c3c(=O)n(-c4ccccc4)[nH]c3n2)cc1,0.4,1.2,1,63*,-5

# From PubChem
